Screens (PubChem BioAssay)
An excerpt weighted towards active compounds, which were near 6.7% of everything screened.
Mtb FBA inh = Mtb FBA enzyme inhibitors, primary screen, biochemical, fluorescence, strain H37Rv. Fructose-bisphosphate aldolase (Mycobacterium tuberculosis (strain ATCC 25618 / H37Rv)), …. purified M. tuberculosis FBA, fluorescence read-out. inhibition, % at 1 µM. 2.3% of 360,000 active. AID 588726, 2011; in the data active = inhibition above about 27%
Anthrax LF inh2 = Bacillus anthracis LF protease inhibitors, primary screen, biochemical, multiplex microsphere, MLPCN library. Lethal factor (Bacillus anthracis), P15917. multiplex microsphere protease cleavage assay. inhibition, % at 10 µM. 0.12% of 360,000 active. AID 588501, 2011
GDH-TPI counter = GDH-TPI coupling enzyme inhibitors, primary screen, artefact control for M. tuberculosis FBA inhibitor project, biochemical, absorbance, full deck; GDH-TPI coupled enzyme counterscreen, NADH absorbance; inhibition, % at 4.8 µM; 1.2% of 360,000 active; AID 588335, 2011; in the data active = inhibition above about 30%
BoNT-F LC inh = BoNT/F light chain protease inhibitors, primary screen, biochemical, flow cytometry, MLPCN library. 0.22% of 360,000 active. Botulinum neurotoxin type F light chain protease (Clostridium botulinum). Multiplex microsphere protease cleavage assay. AID 588497, 2011. inhibition, % at 10 µM; in the data active = inhibition above about 35%, passing the limit was not always enough; inconclusive = no clear call, values can overlap the other calls
BoNT-A LC inh2 = BoNT/A light chain protease inhibitors, primary screen, biochemical, flow cytometry, MLPCN library; multiplex microsphere protease substrate cleavage; 0.17% of 360,000 active; Botulinum neurotoxin type A light chain protease (Clostridium botulinum A str. ATCC 3502); AID 588499, 2011; inhibition, % at 10 µM
Bead autofluor = compound fluorescence in toxin protease inhibitor counterscreen; compound autofluorescence counterscreen, microsphere flow cytometry; hits give high values; 3.1% of 360,000 active; fluorescence intensity (no concentration beside the values); in the data active = fluorescence intensity above about 16000; inconclusive = no clear call, values can overlap the other calls
A number is an active result; - = inactive; ? = inconclusive; . = no result given; + = active, no number. Cut-off read from the data, not from the text of the source, unless noted: active = inhibition above about 30%; inconclusive = no clear call, values can overlap the other calls; inactive = below that.

SMILES | Mtb FBA inh | Anthrax LF inh2 | GDH-TPI counter | BoNT-F LC inh | BoNT-A LC inh2 | Bead autofluor
Cc1noc(C)c1COc1ccccc1C(=O)N(C)CC(=O)Nc1ccc(Cl)c(Cl)c1 | - | - | - | - | - | ?
CCN(CC)c1ccc(/C=N/n2c(-c3ccccc3Br)n[nH]c2=S)cc1 | - | - | 37.5 | ? | - | -
C1=C(c2ccccc2)Nc2nnnn2C1 | 86.7 | - | - | - | - | -
O=S1(=O)CCC(N2CCOCC2)C1 (stereo not drawn) | - | - | - | - | ? | 23902
CN(Cc1c(F)cccc1Cl)C(=O)CNC(=O)c1cccs1 | - | - | - | - | - | -
CN(C)c1ccc(C(=S)N2CCCCC2)cc1Br | - | - | - | - | - | -
Cc1cc(/C=C2\NC(=O)NC2=O)c(C)n1-c1cccnc1 | - | . | 45 | . | . | .
CCOC(=O)c1c(N)sc(N)c1C(=O)OCC | - | - | - | - | - | -
Cc1ccc(C)c(Nc2ccc(C(=O)NCCc3ccccc3)cn2)c1 | - | - | - | - | - | -
O=C(NCc1ccco1)c1cc2n(n1)C(C(F)(F)F)CC(c1ccc(Br)cc1)N2 (stereo not drawn) | - | - | - | - | - | -
CC(C(=O)NCC1CCCO1)c1ccc([N+](=O)[O-])cc1 (stereo not drawn) | - | - | - | - | - | -
CC(=O)Nn1cnc2c(c1=O)C1(CCCCC1)Cc1ccccc1-2 | - | - | - | - | - | -
O=C(N1CCN(c2ccccc2)CC1)C(F)(F)C(F)(F)F | - | - | - | - | - | 19895
Cc1ccccc1SCC(=O)NCCCn1ccnc1 | - | - | - | - | - | -
Oc1ccc(/C=N/N=C/c2ccc(O)cc2)cc1 | - | - | 31.2 | - | - | -
CC1CCCCC12NC(=O)N(CC(=O)Nc1ccc(S(=O)(=O)N3CCOCC3)cc1)C2=O (stereo not drawn) | - | - | - | - | - | ?
COc1ccc(NC(=O)C2CCCCN2S(=O)(=O)c2ccc(F)cc2)c(OC)c1 (stereo not drawn) | - | - | - | - | - | 17466
COC(=O)C1=C(c2ccc(OC(F)(F)F)cc2)C[C@@H]2CC[C@H]1N2C(=O)NCc1cccc2ccccc12 | - | - | - | - | - | -
Cc1[nH]c(C(=O)N/N=C/c2ccc(C(=O)O)cc2)c(C)c1C(=O)N/N=C/c1ccc(C(=O)O)cc1 | - | - | 73.8 | - | - | -
O=C(c1cccc(Br)c1)c1cn(-c2ccccc2)nc1C(=O)c1ccccc1 | - | - | - | - | ? | 24853
Oc1c(Br)cc(C2N=C(c3ccccc3)NO2)cc1Br (stereo not drawn) | - | - | 31.7 | - | - | -
CN(Cc1ccccc1F)Cc1cc(=O)oc2cc(O)c(Cl)cc12 | + | - | - | - | - | -
CNc1cc(-c2cnn(CC(C)C)c2)ncn1 | - | - | - | - | - | -
O=C(COc1ccc(Cl)cc1)NNC(=O)c1ccncc1 | - | - | - | - | - | -
O=C(O)CC1S/C(=N/N=C/c2ccc(-c3ccccc3[N+](=O)[O-])o2)NC1=O (stereo not drawn) | - | - | 40 | - | - | 23815
SMILES | Mtb FBA inh | Anthrax LF inh2 | GDH-TPI counter | BoNT-F LC inh | BoNT-A LC inh2 | Bead autofluor
COc1cccc(/C=N/n2c(-c3cc(C)[nH]n3)n[nH]c2=S)c1OC | - | - | - | ? | - | -
COc1ccccc1/C=C/C=N/NC(=O)c1ccco1 | - | ? | 37 | - | - | -
Cc1[nH]c2ccccc2c1C(=O)C(=O)NCCCc1ccccc1 | - | - | - | - | - | -
O=S(=O)(c1ccc(Br)s1)N1CCN(c2ncccn2)CC1 | - | - | - | - | - | 22792
CC1CN(Cc2cc(=O)oc3cc(O)c(Cl)cc23)CC(C)O1 (stereo not drawn) | + | - | - | - | - | -
O=C(c1ccc(Cn2cc(Cl)cn2)cc1)N1CCN(c2ccccc2)CC1 | - | - | - | - | - | -
O=C(c1ccccc1)N1CCN(C2c3cccc4cccc(c34)C2NS(=O)(=O)c2ccccc2)CC1 (stereo not drawn) | - | - | - | - | - | 23933
CCc1cccc2c(C(=O)CSc3nnc(-c4ccoc4C)n3C)c[nH]c12 | - | - | - | - | - | 22498
Cc1c(C(=O)/C=C/N(C)C)nnn1-c1ccc(F)c(Cl)c1 | - | - | 35 | - | - | -
Cc1ccc(S(=O)(=O)N(CC(=O)N2CCN(c3ccccc3F)CC2)C2CCCCC2)cc1 | - | - | - | - | - | 20732
CC(C)(C)Nc1nc(SCc2ccccc2)nc(N2CCOCC2)n1 | - | - | - | - | ? | 23358
CN1/C(=C\C(=O)c2cccs2)Sc2ccccc21 | - | - | - | - | - | -
COc1cc(OC)c(C2CC(=O)N3CN(C)CSC3=C2C#N)cc1OC (stereo not drawn) | - | - | - | - | - | -
CCN1C(=O)/C(=C/C=C2\N(CC)c3cc(S(=O)(=O)N(C)C)ccc3N2c2ccccc2)SC1=S | - | 38 | - | - | 89 | -
Cc1ccc(N2C(=O)NC(=O)C3(Cc4ccccc4N4CCCC43)C2=O)cc1 (stereo not drawn) | - | - | - | - | ? | 19892
Cc1c(NC(=O)C2CCCN2C(=O)c2cccs2)c(=O)n(-c2ccccc2)n1C (stereo not drawn) | - | - | - | - | - | -
COc1cccc(NC(=O)CN(C)C(=O)c2ccc3ccccc3c2)c1 | - | - | - | - | - | 23982
CC(=O)N1c2ccc(S(=O)(=O)N3CCC(C(=O)Nc4ccc(F)cc4)CC3)cc2CC1C (stereo not drawn) | - | - | - | - | - | -
COc1cccc(CN2CCN(Cc3cccc(F)c3)CC2)c1 | - | - | - | - | - | -
CNc1nc(-c2ccccc2)cc(C)c1S(C)(=O)=O | + | - | - | - | - | -
COc1cccc(C(=O)Nc2ccc3nc(N4CCOCC4)cc(C)c3c2)c1 | - | - | - | - | - | -
Cc1cc(=O)oc(C)c1C(=O)NCCCN1C(C)CCCC1C (stereo not drawn) | - | - | - | - | - | 24271
O=C(O)CNC(=O)c1ccc(S(=O)(=O)N2CCOCC2)cc1 | - | - | - | - | - | 20309
COc1ccc2[nH]c3c(NCCN4CCCCC4)ncnc3c2c1 | - | - | - | - | - | -
Cc1nc(N)sc1-c1nnc(SCC(=O)Nc2ccccc2C(F)(F)F)n1C | - | - | - | - | - | 22790
Cc1ccc(Sc2ccc(NC(=O)c3ccc(S(C)(=O)=O)cc3Cl)cc2)cc1 | - | - | - | - | ? | 21237
C[C@H](N)c1nnc(SCC(=O)c2ccc(Cl)cc2)o1 | - | - | - | - | - | 16731
CC1CCCN(CC(=O)Nc2ccc(S(=O)(=O)N3CCCCCC3)cc2)C1 (stereo not drawn) | - | - | - | - | - | 16175
CC(=O)Oc1ccc(C2=NN(c3ccccc3)C(c3ccccc3)C2)cc1 (stereo not drawn) | 129 | - | - | ? | - | -
